Molecules are shown by their SMILES. A number with no mark means an inactive call.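 Rule for the calls: active = compounds whose dose series gives a full or clear partial fitted curve of increased nuclear translocation; inconclusive = weak partial curve or effect only at the top dose; inactive = no dose-dependent translocation response.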
Potency is the fitted concentration of half-maximal effect.

This assay deals with Glucocorticoid receptor (Homo sapiens) (UniProt P04150). Nature of the assay: GR-GFP Redistribution (AID 450). Particulars: U2OS GR-GFP nuclear translocation, laser cytometry, 2 h; series mostly up to 20.6 µM.
Chain of Glucocorticoid receptor (Homo sapiens) (P04150 whole entry, looked up): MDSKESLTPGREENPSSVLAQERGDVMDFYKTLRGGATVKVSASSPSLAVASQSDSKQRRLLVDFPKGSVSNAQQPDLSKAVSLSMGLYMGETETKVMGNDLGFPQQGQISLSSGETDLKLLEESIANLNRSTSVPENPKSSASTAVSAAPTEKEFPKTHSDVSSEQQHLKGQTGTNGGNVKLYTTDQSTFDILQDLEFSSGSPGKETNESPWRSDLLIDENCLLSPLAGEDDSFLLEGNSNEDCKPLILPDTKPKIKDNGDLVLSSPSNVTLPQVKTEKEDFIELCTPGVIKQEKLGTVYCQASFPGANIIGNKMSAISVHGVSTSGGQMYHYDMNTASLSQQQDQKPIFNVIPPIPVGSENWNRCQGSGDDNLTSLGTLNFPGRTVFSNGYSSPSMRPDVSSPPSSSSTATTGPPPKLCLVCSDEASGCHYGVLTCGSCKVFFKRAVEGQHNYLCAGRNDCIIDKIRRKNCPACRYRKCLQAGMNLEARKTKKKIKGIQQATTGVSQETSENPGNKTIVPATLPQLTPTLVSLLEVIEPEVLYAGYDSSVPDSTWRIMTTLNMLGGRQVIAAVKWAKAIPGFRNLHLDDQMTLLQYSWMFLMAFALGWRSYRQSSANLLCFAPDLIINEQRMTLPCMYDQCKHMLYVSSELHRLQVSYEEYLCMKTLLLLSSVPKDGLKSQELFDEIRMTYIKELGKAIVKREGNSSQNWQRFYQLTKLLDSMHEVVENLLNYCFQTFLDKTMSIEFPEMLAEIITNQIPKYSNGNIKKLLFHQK
Consider `COc1ccc(C2CC(c3ccccc3)Nc3nc(N)nn32)cc1` (centres undefined), for which the Potency is greater than 20.6 µM.

In the case of `CC1(C)Cc2c(c(-c3ccccc3)[nH]c(=O)c2C#N)CS1`, the Potency is greater than 20.6 µM.

As to `O=C(NCCCn1ccnc1)c1cccnc1`, the Potency is greater than 20.6 µM.

Turning to `COc1cc([C@@H]2[C@H]3CN(C)CC=C3C(C#N)=C(N)C2(C#N)C#N)cc2c1OCO2`, the Potency was greater than 20.6 µM.

Regarding `CNC(=O)c1cc2ccccc2o1`, the Potency is greater than 20.6 µM.

With `CCOC(=O)c1[nH]c2ccccc2c1NC(=O)CCN1CCN(C(=O)OCC)CC1`, the Potency was greater than 20.6 µM.

On to `CC(=O)N1CCN(C2c3cccc4cccc(c34)C2NS(=O)(=O)c2ccccc2)CC1` (centres undefined), for which the Potency is greater than 20.6 µM.

Regarding `Cc1c(NC(=O)c2ccc(=O)oc2)c(=O)n(-c2ccccc2)n1C`, the Potency was greater than 20.6 µM.

In the case of `CCOc1ccc(C2C(C(=O)c3ccc(C)o3)=C(O)C(=O)N2CCCN(CC)CC)cc1` (centres undefined), the Potency is greater than 20.6 µM.

In the case of `COc1ccc(-c2c3c([nH]c(=S)c2C#N)CCC3)cc1`, the Potency was greater than 20.6 µM.

`COc1ccc(OCC(=O)N2CCN(C(=O)c3cccc4ccccc34)CC2)cc1`: the Potency is greater than 20.6 µM.

Take `Cc1[nH]nc2cn[nH]c12`: the Potency was greater than 20.6 µM.

Turning to `S=c1[nH]nc(-c2ccccc2)n1Cc1ccccc1`, the Potency is greater than 20.6 µM.

For the compound `COc1cccc(OC)c1-c1nn2c(-c3ccco3)nnc2s1`, the Potency was greater than 20.6 µM.

Consider `CC1(C)CN(O)CCN1O`, for which the Potency was greater than 20.6 µM.

As to `Cc1cc(/C(O)=C2\C(=O)C(=O)N(CCN(C)C)C2c2ccncc2)ccc1OCc1ccccc1` (centres undefined), the Potency was greater than 20.6 µM.

Regarding `COc1ccccc1NC(=O)CSc1nnc(-c2ccc(NC(C)=O)cc2)n1C`, the Potency is greater than 20.6 µM.

Regarding `CCOC(=O)c1c(C)[nH]c(/C(C)=N/O)c1C`, the Potency was greater than 20.6 µM.

For the compound `COC(=O)CSc1nnc(C)c(=O)[nH]1`, the Potency was greater than 20.6 µM.

Take `Cc1ccc2c(c1)C(CCN)C(=O)N2Cc1ccccc1` (centres undefined): the Potency was greater than 20.6 µM.

For `CC(C)(C#N)C(C)(C)c1nn[nH]n1`, the Potency was greater than 20.6 µM.

As for `Cc1cc(NC(CC(C)C)C(=O)O)nc(Cc2ccccc2)n1` (centres undefined), the Potency is greater than 20.6 µM.

Regarding `CCOC(=O)c1c(C)oc2ccc(OCC(=O)C(C)(C)C)cc12`, the Potency is greater than 20.6 µM.

In the case of `CCOC(=O)C1CCCN(c2nc3ccccc3nc2C(C#N)C(=O)OCCOC)C1` (centres undefined), the Potency was greater than 20.6 µM.

For `Cc1nn(CC(=O)NCCN2CCOCC2)c(=O)c2ccccc12`, the Potency is greater than 20.6 µM.

As for `CCc1ccc2c(c1)C(C)=CC(C)(C)N2`, the Potency was greater than 20.6 µM.

Consider `Nc1nnnn1/N=C/c1ccccn1`, for which the Potency was greater than 20.6 µM.

`CCOC(=O)CC(C#N)c1cn(C)c2ccccc12` (centres undefined): the Potency is greater than 20.6 µM.

Consider `Oc1ccc2ccccc2c1C=NC12CN3CCN(CN(C3)C1)C2`, for which the Potency was greater than 20.6 µM.

For the compound `CCOC(=O)CNS(=O)(=O)c1cc(-c2n[nH]c(=O)c3ccccc23)ccc1C`, the Potency was greater than 20.6 µM.

Take `O=C(CN1C2=NCCN2c2ccccc21)N1CCOCC1`: the Potency is greater than 20.6 µM.

Turning to `COc1cccc(NC(=O)CSC2=C(C#N)C(c3ccco3)C3=C(CCCC3=O)N2)c1` (centres undefined), the Potency is greater than 20.6 µM.

`OCCOCCNc1ncnc2c1cnn2-c1ccccc1`: the Potency was greater than 20.6 µM.

With `CCN(CC)C(=O)CSC1=C(C#N)C(c2cccs2)C=C(C)N1` (centres undefined), the Potency is greater than 20.6 µM.

With `COc1ccccc1C(CC(=O)Nc1nccs1)c1ccco1` (centres undefined), the Potency is greater than 20.6 µM.

For the compound `Cn1c(=O)c2c(nc(Br)n2Cc2ccc3ccccc3c2)n(C)c1=O`, the Potency was greater than 20.6 µM.

`O=C(O)CC(NCc1ccco1)C(=O)OCCc1ccccc1` (centres undefined): the Potency was greater than 20.6 µM.

In the case of `CCSc1nnc(NC(=O)C(C)(C(F)(F)F)C(F)(F)F)s1`, the Potency is greater than 20.6 µM.

With `COC(=O)COc1ccc(Oc2nc(SC)nc(N(C)C)n2)nn1`, the Potency is greater than 20.6 µM.

The values are drawn from PubChem BioAssay (NCATS).
